Out of some 2,100 compounds screened, about 650 (31%) were called active. Roughly 16% stayed inconclusive and do not appear here. The list shows a part of the results. A number with no mark means an inactive call. Calls follow the shape of the dose curve; as a rule, active = well fitted inhibition curve with a large enough effect; inconclusive = small, poorly fitted or top-dose-only effect; inactive = flat fitted curve, though single readings scatter.
assay: qHTS for inhibitors of Vif-A3G interactions: Cherry picks; settings: HeLa A3G-eYFP + Vif (tagged APOBEC3G with the HIV-1 protein that degrades it), 24 h; Potency: eYFP fluorescence increase; series mostly up to 36.9 µM; activity, negative = fluorescence increase: at the top concentration; also: nearly all actives have a fitted effect of over 80% in size; as to activity, negative = fluorescence increase: % of control where 0% means no effect
Method in brief: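 HeLa cells stably expressing A3G-eYFP and Vif, cultured overnight then exposed to compounds at several concentrations for 24 hours at 37 C, 5% CO2; cellular yellow fluorescence (488 nm ex, 500-530 nm em) imaged on Acumen, MG132 positive control.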
Potency is read from the fitted curve at half-maximal effect.

SMILES	Potency	activity, negative = fluorescence increase
CCOc1ccc(C(C)=O)cc1COc1cccnc1[N+](=O)[O-]		-3.29%
NC(=O)c1ccccc1NC(=S)NC(=O)CCc1ccccc1		1.18%
CC1(C(=O)NCc2cccs2)Cc2c(-c3ccc(C(N)=O)cc3)ccnc2O1 (stereo not drawn)		-1.21%
COc1ccc2oc(=O)c(-c3nc4ccccc4o3)cc2c1	20.6 µM (active)	
COc1ccc(Cn2c(=O)cc(N)n(-c3ccccc3C)c2=O)cc1		-10.8%
CCOC(=O)c1c(C)[nH]c(C(=O)N/N=C/c2cccc(OC)c2)c1C		-2.35%
O=C1NC(c2ccccc2Br)=N/C1=C\c1ccco1		2.97% [at 46.1 µM]
O=C(N/N=C/c1ccc(Cl)cc1)c1cc2c(s1)-c1ccccc1CC2		-9.15%
C/C(=N/Nc1ccc([N+](=O)[O-])cc1)c1c[nH]c2ccccc12	8.2 µM (active)	
COc1cc(C2Nc3ccc4ncccc4c3C3=C2C(=O)CCC3)ccc1O (stereo not drawn)		-1.83%
CCC(=O)NC(=S)Nc1cccc(Cl)c1N1CCCC1		-1.38% [at 46.1 µM]
CCOC(=O)C1=C(C)N=c2sc(=Cc3cc(Cl)c(OCC(=O)O)c(Cl)c3)c(=O)n2C1c1cccc(OC)c1 (stereo not drawn)		-25.7%
CC[N+](C)(C)c1ccc(/C=C/c2ccncc2)cc1	20.6 µM (active)	
Cc1ccc(NC(=O)C2CCN(S(=O)(=O)c3ccc(Cl)c(C(F)(F)F)c3)CC2)nc1		-2.61%
Cc1cc(C(=O)N/N=C/c2ccc(C)o2)c2ccccc2n1		-9.53%
Cc1ccc(C(=O)CSc2nc(-c3ccccc3)ccc2C#N)cc1	18.4 µM (active)	
COc1cc2ccccc2cc1C(=O)N/N=C/c1cccnc1		-15.3%
CCc1nnc(NC(=O)CSc2nnc(-c3ccccc3O)n2-c2ccc(C)cc2C)s1		-6.03%
O=c1cc(-c2ccccc2)[nH]c2ccccc12		-0.648%
O=C(NC(=S)N1CCN(c2ccccn2)CC1)c1ccccc1		-8.21% [at 46.1 µM]
COc1ccc2cc(C(=O)C3CCCN(Cc4ccccn4)C3)ccc2c1 (stereo not drawn)		13.5% [at 46.1 µM]
CC1=NOC(=O)/C1=C\c1ccc(-c2ccc(Br)cc2)o1		-8.38%
N#Cc1c(C(F)(F)F)cc(-c2cccs2)nc1SCC(=O)Nc1cccc(C(F)(F)F)c1	18.4 µM (active)	
Cc1ccc(S(=O)c2ccc([N+](=O)[O-])c3nonc23)cc1 (stereo not drawn)	20.6 µM (active)	
CCOC(=O)c1c(CN(CC)CC)n(-c2ccccc2)c2ccc(O)cc12		-3%
Cc1cc(N2CCN(c3ccc([N+](=O)[O-])c4cccnc34)CC2)c2ccccc2n1	20.6 µM (active)	

SMILES	Potency	activity, negative = fluorescence increase
COc1ccc2c(c1)c(C(=O)N/N=C/c1ccc(Cl)cc1)c(C)n2C		-0.209%
O=S(=O)([N-]c1nc2ccccc2nc1-[n+]1ccc(-c2ccncc2)cc1)c1ccccc1		-2.95% [at 46.1 µM]
CCOC(=O)N1CCc2c(sc3c2C(=O)NC(c2ccc(N(C)C)cc2)N3)C1 (stereo not drawn)	20.6 µM (active)	
COc1ccc(S(=O)(=O)Nc2cc(Sc3ncn[nH]3)c(O)c3ccccc23)cc1		-20.8%
CCOc1ccc(Cn2c3ccc(OC)cc3c3nc4ccccc4nc32)cc1	16.4 µM (active)	
O=C(C(=Cc1ccccc1)CN1CCCCC1)c1ccccc1		-0.537%
COc1ccc(OC)c(Nc2ncnc3c2cnn3-c2cccc(Cl)c2)c1		-1.34% [at 46.1 µM]
COc1cc(C2Oc3ccccc3C=C2[N+](=O)[O-])cc(OC)c1OC (stereo not drawn)		0.838%
C/C(CCc1ccc2c(c1)OCO2)=N\NC(=S)NC(C)C		-17.7% [at 46.1 µM]
C=CCSc1nnc(C)c(/C=C/Nc2ccc(Cl)cc2)n1	20.6 µM (active)	
CN(C)c1ccc(/C=C(\C#N)C(=O)Nc2nc3c(s2)CCN(Cc2ccccc2)C3)cc1	1.12 µM (active)	
O=C(NC(=S)Nc1ccccc1N1CCCCC1)c1ccccc1		13.5% [at 46.1 µM]
COc1ccc2c(c1)/C(=C/c1cc(OC)c(OC)c(OC)c1)C(=O)N2		-0.665%
COc1ccccc1-c1nnc2sc(-c3cc4ccccc4o3)nn12		-6.49%
CCOC(=O)c1cc(-c2ccccc2)sc1NC(=S)Nc1cc(C)ccn1	10.3 µM (active)	
C=CCn1c(SCc2c(C)noc2C)nc2cc(C(=O)O)ccc2c1=O		-21.4%
CN(C)c1ccc(/C=C2\NC(=S)N(Cc3ccccc3)C2=O)cc1	9.94 µM (active)	
CCOC(=O)/C=c1/s/c(=C/c2ccc3cc(OC)ccc3c2)c(=O)n1CC(=O)NCC1CCCO1 (stereo not drawn)	18.4 µM (active)	
O=C(O)c1ccccc1/C=N/Nc1ccc(S(=O)(=O)N2CCOCC2)cc1[N+](=O)[O-]		-3.49%
CC1CCCCC1NC(=O)/C(C#N)=C/C=C/c1ccccc1[N+](=O)[O-] (stereo not drawn)		-0.675%
CCCCCCc1cc2cc(-c3nnc(-c4ccccc4)o3)c(=O)oc2cc1O	1.58 µM (active)	
CCOC(=O)c1ccc(NC(=O)CSc2nc(-c3ccc(OC)cc3)cc(C(F)(F)F)c2C#N)cc1	20.6 µM (active)	
Cc1cc(OCC(=O)Nc2nnc(C3CC3)s2)ccc1Cl		1.84%
Cc1ccc(C(=O)Nc2sc(Cc3ccc4c(c3)OCO4)c(C)c2C(N)=O)cc1		-26.3% [at 46.1 µM]
CCOc1ccccc1N1CC(c2nc3ccccc3n2Cc2c(C)cc(C)cc2C)CC1=O (stereo not drawn)		-1.13% [at 46.1 µM]
O=[N+]([O-])c1ccccc1C1Nc2cccc3cccc(c23)N1		9.33% [at 46.1 µM]

SMILES	Potency	activity, negative = fluorescence increase
O=C(Cn1ncc(Cl)c(Cl)c1=O)N1CCN(S(=O)(=O)c2ccc3ccccc3c2)CC1		-4.68%
COc1cc(OC)cc(C(=O)Nc2ccccc2C(=O)NC2CC2)c1		-10.4%
COc1ccc(-c2cc3ccccc3oc2=O)cc1NC(=S)NC(=O)c1ccc2c(c1)OCCO2		-29.6% [at 46.1 µM]
COC(=O)/C(=C\Nc1ccc(Cl)cc1Cl)NC(=O)c1ccc(OC)cc1		-2.72%
O=C(Nc1cc(Cl)ccc1-n1cncn1)c1ccc([N+](=O)[O-])s1	15.8 µM (active)	
O=c1c(Cl)c2oc3ccccc3nc-2c2ccccc12	18.4 µM (active)	
COCCOC(=O)c1[nH]c2c(c1C)C(=O)CC(c1ccccc1)C2 (stereo not drawn)		-17%
O=C1CN(C(=O)c2cc(Br)c(Br)s2)c2ccccc2N1		-12.4%
CSC1=NC(C(Cl)(Cl)Cl)N=C(c2ccccc2)N1 (stereo not drawn)		-0.698%
C=CCOc1c(Cl)cc(C(=S)N2CCCC2)cc1OCC		-12.3%
CN1/C(=C\C=C(/C#N)C(=O)Nc2ccccc2F)C(C)(C)c2ccccc21	9.2 µM (active)	
NC(=S)N/N=C/c1ccccc1OC(=O)/C=C/c1ccccc1		1.01% [at 46.1 µM]
CCSC1=NSC2=NC(=O)/C(=C\c3coc4ccccc4c3=O)C(=N)N12	23.1 µM (active)	
CCc1ccc(NC(=O)c2sc3nc(C)c(C(=O)Nc4ccc(C)cc4C)c(-c4ccco4)c3c2N)cc1	23.1 µM (active)	
COc1ccccc1C1c2ccc3ccccc3c2Oc2ncn(CCN(C)C)c(=N)c21 (stereo not drawn)		-6.82%
CCN(c1ccc(NC(=O)CCc2nc3sc4c(c3c(=O)[nH]2)CCCC4)cc1)C(C)C		-3.33% [at 46.1 µM]
CCc1ccc(C(=O)/C=C/c2ccc([N+](=O)[O-])o2)cc1	14 µM (active)	
CN1C/C(=C/c2cccnc2)C(=O)/C(=C/c2cccnc2)C1		0.927%
O=C(NCc1ccccc1C(F)(F)F)c1cccc2c1C(=O)c1ccc(N3CCC(N4CCCCC4)CC3)cc1S2(=O)=O	20.6 µM (active)	
COc1ccc(C(=O)NC(=S)NCc2cccnc2)cc1Cl		10.5% [at 46.1 µM]
Cn1cccc1/C=C1\SC(=O)N(c2ccc(O)cc2)C1=O	20.6 µM (active)	
Nc1c(N(CCC2=CCCCC2)C(=O)c2ccc([N+](=O)[O-])o2)c(=O)[nH]c(=O)n1Cc1ccccc1	18.4 µM (active)	
CCCN1C(=O)/C(=C/C=C2\N(CC)c3ccccc3C2(C)C)SC1=S	3.96 µM (active)	
COc1ccc(N2C(=O)NC3CC2(C)Oc2ccccc23)cc1OC (stereo not drawn)		-7.13%
CC(=O)Nc1cc(-c2ccccc2CN(C)C)cn2c(-c3ccc(C(C)=O)cc3)cnc12		-11.7%
Cn1nnnc1SCc1nc2scc(-c3ccc(Cl)cc3)c2c(=O)[nH]1		-22.9% [at 46.1 µM]

SMILES	Potency	activity, negative = fluorescence increase
Cc1ccc(S(=O)(=O)Nc2cc(-c3nn(C)c(=O)c4ccccc34)ccc2N2CCOCC2)cc1		-12.2%
CC[n+]1c(/C=C/Nc2ccccc2)oc2ccccc21	14.6 µM (active)	
CN(C)c1ccc(/C=C/c2ccnc3ccc(I)cc23)cc1	5.17 µM (active)	
CN1CCC(OC(=O)c2cc3cc(Cl)cc(Cl)c3oc2=O)CC1		-0.249%
Cn1cccc1/C=C1\SC(=Nc2cccc(O)c2)NC1=O		-6.02%
O=C(NCc1cccs1)C1CCN(c2ccc(S(=O)(=O)N3CCOCC3)cc2Cl)CC1		-2.2%
COc1ccc2c(c1)/C(=C\c1cccc(/C=C3/C(=O)Nc4ccc(OC)cc43)n1)C(=O)N2		0.897%
CCN1/C(=C/c2ccc3ccccc3[n+]2CC)C=Cc2ccccc21	9.2 µM (active)	
O=[N+]([O-])c1ccc(C2=Nc3cc(Cl)ccc3OC2)cc1	29.1 µM (active)	
COc1cc(C2c3cc4c(cc3C(OC3OC5COC(c6cccs6)OC5C(O)C3O)C3COC(=O)C23)OCO4)cc(OC)c1O (stereo not drawn)		-29.5%
Fc1cccc(Cc2c(-c3ccco3)nc3ccc(Br)cn23)c1		-9.28%
COc1cc2c(cc1OC)C(C)N(C(=O)c1cc(C)on1)CC2 (stereo not drawn)		-1.83%
O=C(N/N=C/c1ccco1)c1cc(-c2ccncc2)nc2ccccc12		-8.06%
O=C(NC1C/C(=N/O)c2cc3c(cc21)OCO3)C(F)(F)F (stereo not drawn)		0.0478% [at 46.1 µM]
COc1ccc(N/C=C/C(=O)c2cc(OC)c(OC)c(OC)c2)cc1		-17%
O=C(CN1c2ccccc2Sc2ccccc21)NNC(=O)Nc1cccc(Cl)c1		-2.17%
COc1cc(C(=O)Nc2ccc(C)cc2)c2ccccc2n1		-24.2%
O=C(Cc1ccccc1)N/N=C/c1ccc(-c2ccc([N+](=O)[O-])cc2)o1	17.7 µM (active)	
Cc1ccccc1-n1c(/C=C/c2c(C)n(C)c3ccccc23)nc2ccccc2c1=O	8.2 µM (active)	
Cc1[nH]c2ccccc2c1/C=N/Nc1ccc([N+](=O)[O-])cc1	13 µM (active)	
CC(=O)c1cccc(-c2ccnc3c2CC(C(=O)NCc2ccco2)O3)c1 (stereo not drawn)		-11.6%
CN(C)c1ccc(C=C2SC(=S)N(Cc3ccco3)C2=O)cc1	2.8 µM (active)	
O=C(N/N=C/c1ccc2c(c1)OCO2)c1cc(-c2ccco2)nc2ccccc12		-4.33%
O=C(Nc1nc2ccc(S(=O)(=O)N3CCCC3)cc2s1)C1CCCCC1		-0.031%
CC(=O)Oc1ccc(N2C(=O)c3cccc4c([N+](=O)[O-])ccc(c34)C2=O)cc1	1.46 µM (active)	
